Source: the supplement of paper PMC10477191
± gives the standard deviation of the averaged measurements.

tested on: Drosophila virilis antennal basiconic sensillum AB10; assay: odor-evoked OSN spike response (post minus pre-stimulus); higher = stronger neuronal excitation; conditions: odor dilution: 10^-4
Procedure: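 Single sensillum recordings from antennal basiconic sensilla of D. virilis. A 500 ms pulse of odorant (10^-4 in mineral oil or DMSO) was delivered; the response is the change in spike frequency between the 1 s pre- and post-stimulus windows (spikes/s).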

Row | SMILES | odor-evoked OSN spike response
1 | CCOC(=O)CC(C)O (stereo not drawn) [Ethyl-3-hydroxybutyrate] | 99.4 ± 35 spikes/s
2 | CC(=O)OC/C=C(\C)CCC=C(C)C [geranyl acetate] | 134 ± 24 spikes/s
3 | CC(=O)C(C)O (stereo not drawn) [acetoin] | 143 ± 43 spikes/s
